# Measurements from ChEMBL document CHEMBL3988442, “University of Dundee, Small-Polar-MMV Screening Library” (2021).
# Target: Shiga toxin 2 (Escherichia coli O157:H7) (UniProt P09385+P09386)
# Experiment: E. coli 0.157:H7 Shiga Toxin SOP - stx2 screening assay
# Type: functional
# Design: scale not given: direction of the effect not stated beside the values
# Details: 30 µM
row,SMILES,Percent Effect [%]
1,COc1ccc(CNC(C)c2ccc3[nH]c(=O)[nH]c3c2)cc1 (stereo not given),-13.7
2,CCCc1n[nH]c(C2CN(Cc3nnc(C4CC4)o3)CCO2)n1 (stereo not given),-20.6
3,Cc1ccc([C@@H]2CN(C(=O)c3csc(C)n3)C[C@H]2NC(=O)C2CC2)cc1,15.2
4,Cc1cccc(CNC(=O)CNc2cc(CO)ccc2Cl)c1,0.559
5,COCCN1C(=O)CCC12CCN(C(=O)NC(C)C)CC2,6
6,CC(C)C(Sc1nnc(C2CC2)n1C1CC1)C(=O)NCc1cccnc1 (stereo not given),-18.2
7,Cc1ccc(CC(=O)N2CCCC(c3cc(C)[nH]n3)C2)cn1 (stereo not given),-18.6
8,CS(=O)(=O)NCC1CCCN(C(=O)COc2ccc(F)cc2)C1 (stereo not given),-25.1
9,Cc1nn(C)c(C)c1C1CCCN1CCCc1nc2ccccc2o1 (stereo not given),7.57
10,Cc1ccc2c(c1)CN(C(=O)C1CCCCC1)C(CN(C)C)CO2 (stereo not given),2.56
11,O=C(NCc1ccco1)[C@@H]1CCO[C@@H]2CCN(c3ccncn3)C[C@H]21,-15.1
12,Cc1nc[nH]c1CN(C)CC1CCCN(CCc2ccc(Cl)cc2)C1 (stereo not given),-62.7
13,COC(=O)c1cccn1C1CCN(Cc2ccccc2)CC1,-6.65
14,CC(NC(=O)NCCCN(C)S(C)(=O)=O)c1cccc(Cl)c1 (stereo not given),-9.29
15,CCS(=O)(=O)N1C[C@H]2C[C@H](C(=O)N(C)C)[C@@H](C1)O2,-5.91
16,COCC1CN(CC2CC2)Cc2nn(C)cc21 (stereo not given),-5.39
17,COc1c(C2CCCN2CC(=O)Nc2nc(C)cs2)c(C)nn1C (stereo not given),-14.6
18,Cn1nc2c(cc1=O)CN(CCc1nc3ccccc3c(=O)[nH]1)CC2,2.17
19,CCc1cnc(CN(C(C)=O)C2CCN(CCS(C)(=O)=O)C2)o1 (stereo not given),-0.798
20,CNC(=O)CCCNCc1c(C(C)C)nn(C)c1N(C)C,3.71
